Experiment [1] can be described thus: qHTS RealTime-Glo MT Cell Viability Assay in HEK293 cells - 40 hour (AID 1224874). Also: nearly all actives have a fitted effect of over 50% in size. Also: potency is read from the fitted curve at half-maximal effect. The conditions noted are these: RealTime-Glo luminescence; max response: hits give low values. In outline:
(§1)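 Viable HEK293 cells reduce a cell-permeant prosubstrate; the product diffuses out and is consumed by NanoLuc in the medium to give light. Compounds went in after a 5 h incubation and plates were read over the treatment course.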
For orientation: qHTS replaces the single test concentration by a dilution series.

A short description of experiment [2]: A CellTox Green Cytotoxicity Assay to monitor cytotoxicity in HepG2 cells - 16 hour (AID 1224876). Also: nearly all actives have a fitted effect of over 45% in size. Also: potency is read from the fitted curve at half-maximal effect. In outline: (§2)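 Using 1536-well format, dye-containing HepG2 suspension was seeded, allowed 5 h at 37 C/5% CO2, dosed by pintool with compounds, positive and negative controls, and imaged for fluorescence across 40 h.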
A short description of experiment [3]: qHTS RealTime-Glo MT Cell Viability Assay in HepG2 cells - 32 hour (AID 1224877). Also: nearly all actives have a fitted effect of over 55% in size. Also: potency is read from the fitted curve at half-maximal effect. The method in brief:
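HepG2 cells were seeded at 600 cells/well together with NanoLuc luciferase and a cell-permeant prosubstrate, preincubated 5 h at 37 C/5% CO2, then pin-dosed with compounds in DMSO. Nonlytic luminescence from viable cells was read at each time point.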

Experiment [4] can be described thus: A CellTox Green Cytotoxicity Assay to monitor cytotoxicity in HepG2 cells - 24 hour (AID 1224878). Also: nearly all actives have a fitted effect of over 45% in size. Also: potency is read from the fitted curve at half-maximal effect. The method in brief:
as §2

The nature of experiment [5]: A CellTox Green Cytotoxicity Assay to monitor cytotoxicity in HepG2 cells - 40 hour (AID 1224879). Also: nearly all actives have a fitted effect of over 40% in size. Also: potency is read from the fitted curve at half-maximal effect. The method in brief:
as §2

The nature of experiment [6]: qHTS RealTime-Glo MT Cell Viability Assay in HEK293 cells - 0 hour (AID 1224880). Also: nearly all actives have a fitted effect of over 45% in size. Also: potency is read from the fitted curve at half-maximal effect. The method in brief: as §1
A short description of experiment [7]: A CellTox Green Cytotoxicity Assay to monitor cytotoxicity in HepG2 cells - 0 hour (AID 1224882). Also: nearly all actives have a fitted effect of over 35% in size. In outline:
as §2

Experiment [8] is described as follows: A CellTox Green Cytotoxicity Assay to monitor cytotoxicity in HepG2 cells - 32 hour (AID 1224883). Also: nearly all actives have a fitted effect of over 50% in size. Also: potency is read from the fitted curve at half-maximal effect. The method in brief: as §2
Experiment [9] is described as follows: A CellTox Green Cytotoxicity Assay to monitor cytotoxicity in HEK293 cells - 24 hour (AID 1224875). Also: nearly all actives have a fitted effect of over 45% in size. Also: potency is read from the fitted curve at half-maximal effect. The method in brief: (§3)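 Fluorescence intensity, read at 0, 8, 16, 24, 32 and 40 h of compound treatment, reflected dye binding to DNA of dead HEK293 cells; compounds (23 nL, DMSO) were added 5 h after plating cells with reagent.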
Experiment [10] is described as follows: A CellTox Green Cytotoxicity Assay to monitor cytotoxicity in HEK293 cells - 32 hour (AID 1224881). Also: nearly all actives have a fitted effect of over 40% in size. Also: potency is read from the fitted curve at half-maximal effect. In outline: as §3

Values without a mark were called inactive. Results filed as inconclusive are left out. Active and inactive are the calls of the source. Calls follow the shape of the dose curve; as a rule, active = well fitted curve in the direction sought with a large enough effect in the repeat runs; inconclusive = weak or mixed curves; inactive = no such curve, though single readings can be large; an effect the other way counts as inactive or inconclusive.
% is scaled to controls: 0 for no effect and ±100 for the full control effect.

Regarding `N#Cc1nc(Cl)c(Cl)c(Cl)c1Cl`, the Potency was 2.19 µM (active) in [1]; 49 µM (active) in experiment [2]; 19.5 µM (active) in experiment [3]; 49 µM (active) in experiment [4]; 24.5 µM (active) in experiment [5]; 27.5 µM (active) in experiment [8]. Also, the Potency entry in [6] and in [7] was “inactive” throughout.

`CCCCCCCCCCCCCCCCCCNC(=O)OC1CCN(C(=O)OC[C@H](COC(=O)N(Cc2cccc[n+]2CC)C(=O)c2ccccc2OC)OC)CC1`: in experiment [1], the Potency was 9.52 µM (active). Besides, the Potency entry in experiment [6] was “inactive”.

As for `O=C(Nc1ccc([N+](=O)[O-])cc1)Nc1ccc([N+](=O)[O-])cc1` (tested in a mixture with another compound), the Potency in [1] was 4.77 µM (active); in [5], 21.3 µM (active); in [8] it was 21.3 µM (active). Moreover, the Potency entry in [9], in experiment [3], in [6] and in experiment [10] was “inactive” each time.

`Cc1c[nH]c(=O)[nH]c1=O`: the max response in experiment [1] is 10.6%. Moreover, the Potency entry in experiment [9], in [3], in experiment [6], in experiment [10] and in experiment [7] was “inactive” each time.

With `Oc1ccc(C2(c3ccc(O)c(C4CCCCC4)c3)CCCCC2)cc1C1CCCCC1`, the Potency in experiment [1] is 24.5 µM (active); in experiment [3] it was 34.7 µM (active); in experiment [4] it was 34.7 µM (active); in experiment [5], 24.5 µM (active); in experiment [6], 49 µM (active); in [8] it was 34.7 µM (active). Further, the Potency result in experiment [9], in experiment [10] and in [7] was “inactive” in each case.

Turning to `Cc1cc(F)ccc1-c1cc(N2CC[C@@H](O)[C@H]2CO)ncc1N(C)C(=O)C(C)(C)c1cc(C(F)(F)F)cc(C(F)(F)F)c1`, the Potency was 17.1 µM (active) in experiment [1]; 43 µM (active) in experiment [2]; 38.3 µM (active) in experiment [3]; 38.3 µM (active) in [4]; 43 µM (active) in [5]; 43 µM (active) in experiment [8]. Also, the Potency result in experiment [7] is “inactive”.

In the case of `CC1=CC[C@@H](C(C)(C)O)CC1`, the max response in [1] was 4.47%. In addition, the Potency entry in experiment [9], in [3], in [4], in [5], in [6] and in experiment [10] was “inactive” in each case. Besides, the Potency result in experiment [7] and in [8] was “inactive” each time.

`Cc1ccc2nc(-c3ccc(N)cc3)sc2c1S(=O)(=O)O`: the max response in experiment [1] was -21.6%. For the same compound, the Potency result in experiment [9], in experiment [3], in experiment [5], in experiment [6], in experiment [10] and in experiment [7] was “inactive” in each case. Moreover, the Potency entry in [8] is “inactive”.

For the compound `O=C(Nc1ccccc1)c1cc(Cl)ccc1O`, the Potency in [1] was 21.9 µM (active); in experiment [5] it was 49 µM (active); in experiment [8] it was 49 µM (active). Besides, the Potency result in experiment [9], in experiment [6], in experiment [10] and in experiment [7] was “inactive” throughout.

As to `O=C1C=CC(=O)N1c1cccc(N2C(=O)C=CC2=O)c1`, the Potency in experiment [1] is 9.77 µM (active); in [2], 13.8 µM (active); in [3], 15.5 µM (active); in experiment [5], 12.3 µM (active); in experiment [8], 11 µM (active). Further, the Potency entry in [6] and in [7] was “inactive” throughout.

Consider `CCOc1ccc([N+](=O)[O-])cc1`, for which the Potency in [1] was 49.7 µM (active); in experiment [9], 44.3 µM (active); in experiment [10], 44.3 µM (active). In addition, the Potency result in experiment [3], in experiment [6] and in experiment [7] was “inactive” throughout.

Consider `CN[C@H]1CC[C@@H](c2ccc(Cl)c(Cl)c2)c2ccc(S(N)(=O)=O)cc21`, for which the Potency in [1] was 19.5 µM (active); in [9] it was 21.9 µM (active); in experiment [3], 19.5 µM (active); in experiment [5] it was 13.8 µM (active); in experiment [10], 24.5 µM (active); in [8], 13.8 µM (active). Further, in [7], the Potency entry was “inactive”.

With `CCCCCCCCOC(=O)c1cc(O)c(O)c(O)c1`, the Potency in experiment [1] is 11 µM (active); in experiment [3] it was 19.5 µM (active); in experiment [4], 43.6 µM (active); in experiment [5], 24.5 µM (active); in [8], 43.6 µM (active). Besides, the Potency entry in experiment [6] and in [7] was “inactive” in each case.

For `CCCCCCCC/C=C\CCCCCCCC(=O)N(CCO)CCO`, in experiment [1], the Potency was 43.5 µM (active). In addition, the Potency entry in experiment [2], in experiment [3] and in [6] was “inactive” in each case.

Take `NCc1ccco1`: in [1], the max response is 18.6%. Moreover, the Potency result in experiment [3], in [4], in [5], in experiment [6], in experiment [10] and in [7] was “inactive” each time. Also, the Potency entry in experiment [8] is “inactive”.

Regarding `Cc1ccc2n[nH]nc2c1`, the max response in experiment [1] was -0.793%. For the same compound, the Potency result in experiment [9], in [3], in [4], in [5], in experiment [6] and in experiment [10] was “inactive” throughout. Further, the Potency entry in experiment [7] and in experiment [8] was “inactive” throughout.

In the case of `CN1CC[C@H](c2c(O)cc(O)c3c(=O)cc(-c4ccccc4Cl)oc23)[C@H](O)C1`, the Potency in experiment [1] is 0.19 µM (active); in experiment [4], 0.268 µM (active); in [5], 0.239 µM (active); in [8] it was 0.213 µM (active). Also, the Potency result in [9], in experiment [3], in experiment [6], in experiment [10] and in experiment [7] was “inactive” in each case.

For `Clc1ccc2c(Cl)ccnc2c1`, in [1], the max response is -6.98%. Besides, the Potency entry in experiment [9], in [3], in [5], in experiment [6], in experiment [10] and in experiment [7] was “inactive” in each case. The Potency entry in experiment [8] is “inactive”.

On to `NC(=O)c1ccccc1Cl`, for which the max response in [1] is -1.02%. For the same compound, the Potency result in [9], in experiment [3], in experiment [4], in [5], in [6] and in experiment [10] was “inactive” throughout. The Potency entry in [7] and in experiment [8] was “inactive” each time.
